Active and inactive are the calls of the source. The calls were made as follows: active = hit-call score of the fitted dose curve at least 0.9, where 1 is the maximum; inactive = score below 0.9.

The experiment in a line: ATG_PXRE_CIS: Attagene CIS-FACTORIAL HepG2 Assay for human Pregnane X Receptor Element (PXRE) (AID 2282957). The settings on record: HepG2 Attagene CIS-FACTORIAL PXRE reporter, mRNA; actives raise or lower the signal. The method, then: ATG_CIS is a cell-based, multiplexed-readout assay that uses HepG2, a human liver cell line, with measurements taken at 24 hours after chemical dosing in a 24-well plate.ATG_PXRE_CIS is one of 52 assay component(s) measured or calculated from the ATG_CIS assay. It is designed to make measurements of mRNA induction, a form of inducible reporter, as detected with fluorescence intensity signals by Reverse transcription polymerase chain reaction (RT-PCR) and Capillary electrophoresis technology.Data from the assay component ATG_PXRE_CIS was analyzed into 1 assay endpoint. This assay endpoint, ATG_PXRE_CIS, was analyzed with bidirectional fitting relative to DMSO as the negative control and baseline of activity. Using a type of inducible reporter, measures of mRNA for gain or loss-of-signal activity can be used to understand the reporter gene at the transcription factor-level as they relate to the gene NR1I2. Furthermore, this assay endpoint can be referred to as a primary readout, because this assay has produced multiple assay endpoints where this one serves a reporter gene function. To generalize the intended target to other relatable targets, this assay endpoint is annotated to the nuclear receptor intended target family, where the subfamily is non-steroidal.
Human liver HepG2 cells are transiently transfected with multiple reporter transcription units (MRTUs) in 6-well plates using FuGene 6 reagent (Roche; 3 ml FuGene/1 mg DNA). The MRTU constructs are regulated by a cis-regulating element (promoter). […] A major difference between the CIS and TRANS system is that in CIS activities of endogenous TFs are measured, whereas the TRANS assay evaluates changes in activities of exogenous, chimeric NR-Gal4 proteins. […] At the end of 24 hour incubation, total RNA was isolated using TriZol reagent (Invitrogen). The isolated RNA is then reverse-transcribed using oligo(dT) primer and Mo-MLV reverse transcriptase (Invitrogen) with DNAse I (Ambion) treatment for 30 min. The one-tenth of the produced cDNA was amplified by PCR using Taq DNA polymerase (Invitrogen) and two reporter sequence-specific primers. The PCR products were fluorescently labeled by primer extension with 6-arboxyfluorescein (6-FAM) 5'-labeled reporter sequence-specific primer (2 min at 95 C, 20 s at 68 C and 10 min at 72 C) and these products were digested with 5U of HpaI (New England Biolabs) for 2h at 37 C. The fragments were purified using Qiaquick PCR columns (Qiagen), analyzed on an ABI 3130xL genetic analyzer (Applied Biosystems) with peak positions identified by using a set of X-rhodamine (ROX)-labeled MapMarker1000 molecular weight standards (BioVentures). The raw capillary electrophoresis data was processed using Attagraph software (Attagene).
The term AC50 denotes the concentration at which the activity in the assay is half-maximal. Take `COc1ccccc1NC(=O)CC(C)=O`: the AC50 was 34.2 µM (active).

In the case of `CCOC(=O)C(=O)OCC`, the compound was called inactive.

Regarding `CCCC1CCC(=O)CC1`, the AC50 is 27.6 µM (active).

For the compound `CC1(C)CC(=O)CC(C)(C)N1`, the AC50 was 36.2 µM (active).

`CCO[Si](CC)(OCC)OCC`: the AC50 was 2.33 µM (active).

On to `CCCCCCCCCCCCN1CCOCC1`, for which the call was inactive.

Regarding `CC(=O)CC(C)(C)C1CCCCC1`, the AC50 was 30.7 µM (active).

On to `c1coc(CNc2ncnc3nc[nH]c23)c1`, for which the AC50 is 44 µM (active).

Take `Cc1ccccc1S`: the half-maximal activity concentration (AC50) was 19.7 µM (active).

On to `O=C1OC2(c3ccc(O)cc3Oc3cc(O)ccc32)c2ccccc21`, for which the AC50 is 0.741 µM (active).

As to `CCCCOCCOC(=O)c1ccccc1C(=O)OCCOCCCC`, the half-maximal activity concentration (AC50) is 5.46 µM (active).

As for `C=C(C)CCCC(C)CCO` (stereo not given), the AC50 was 6.72 µM (active).

As for `C=C(C)C(=O)OCCC[Si](OC)(OC)OC`, the result was inactive.

On to `CCCCCCCCCO`, for which the call was inactive.

For the compound `OCCN1CCOCC1`, the outcome was inactive.

With `CN(C)C`, the outcome was inactive.

`CCCCCCC(O)CCOC(C)=O` (stereo not given): the AC50 was 18.6 µM (active).

With `CC(=N[Si](C)(C)C)O[Si](C)(C)C`, the call was inactive.

`CCCCCC1C(=O)CCC1CC(=O)OC` (stereo not given): the compound was classed as inactive.

As for `CCCO`, the AC50 was 85.4 µM (active).

With `O=C(O)CS`, the call was inactive.

Regarding `CN(C)c1ccc(C=O)cc1`, the compound was called inactive.

With `CCCCCCCCCCCCOC(C)=O`, the call was inactive.

For the compound `CCOCC(C)O` (stereo not given), the concentration at half-maximal activity (AC50) is 45.3 µM (active).

Turning to `CC(=O)c1ccc(O)cc1`, the AC50 is 100 µM (active).

With `O=C(C=Cc1ccccc1)OCCCc1ccccc1`, the AC50 was 19.9 µM (active).

For `C=CC(=O)OCC(CO)(COC(=O)C=C)COC(=O)C=C`, the outcome was inactive.

Take `CC1=CCC(C(C)(C)O)CC1` (stereo not given): the compound was classed as inactive.

For the compound `FC(F)(F)c1ccc(Cl)c(Cl)c1`, the AC50 was 27.9 µM (active).

Consider `CC(CCO)CC(C)(C)C` (stereo not given), for which the result was inactive.

Take `Brc1cc(Br)cc(Br)c1`: the AC50 is 100 µM (active).

Take `NNC(=O)OCc1ccccc1`: the call was inactive.

For the compound `CCCC1CCOC(C)S1` (stereo not given), the AC50 is 54 µM (active).

On to `C=CC(C)(CCC=C(C)C)OC(=O)CC` (stereo not given), for which the concentration at half-maximal activity (AC50) is 31 µM (active).

Regarding `CCC(CC)CO`, the outcome was inactive.

As for `CC(C)C(=O)c1ccccc1`, the call was inactive.

Take `CC(C)CCCC(C)(C)O`: the call was inactive.

As for `C=C(C)C(N)=O`, the compound was classed as inactive.

In the case of `CCCC(O)C(CC)CO` (stereo not given), the AC50 is 47.6 µM (active).

For the compound `C[N+](C)(C)CCO`, the result was inactive.

The values are drawn from PubChem BioAssay (EPA / NIEHS).
